Bioassay records as filed in PubChem.
Cruzain Triton: blocks cruzain activity in presence of Triton detergent; Potency, µM, hits mostly inhibitors; purified cruzain, Z-FR-AMC fluorescence, 0.01% Triton; actives 0.43% (n = 200,000); also: nearly all actives have a fitted effect of over 40% in size
Target sequence (P25779 123-467 limits assumed): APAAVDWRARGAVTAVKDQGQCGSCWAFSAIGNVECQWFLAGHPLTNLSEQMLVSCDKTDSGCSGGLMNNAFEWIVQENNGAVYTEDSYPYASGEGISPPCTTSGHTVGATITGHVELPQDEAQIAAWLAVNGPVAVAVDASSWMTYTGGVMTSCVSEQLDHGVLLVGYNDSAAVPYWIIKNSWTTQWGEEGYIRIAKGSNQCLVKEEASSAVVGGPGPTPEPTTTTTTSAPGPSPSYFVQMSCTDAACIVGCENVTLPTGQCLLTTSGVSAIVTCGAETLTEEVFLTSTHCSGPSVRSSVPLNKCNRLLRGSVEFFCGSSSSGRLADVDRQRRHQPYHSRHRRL
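Cysteine protease activity tested under reducing, mildly acidic conditions (100 mM sodium acetate pH 5.5, 5 mM DTT) plus 0.01% Triton X-100. Cruzain 1.5 nM; substrate Z-FR-AMC 2 uM; 15 min compound preincubation at room temperature.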
Cruzain inh noDet: inhibitors of Trypanosoma cruzi cruzain without detergent | purified cruzain, Z-FR-AMC fluorescence, no detergent | Potency, µM, most hits filed as inhibitors | actives 2.3% (n = 200,000); also: nearly all actives have a fitted effect of over 40% in size
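Detergent-free condition (0.00005% Triton X-100) in acetate buffer pH 5.5 with DTT. 1.5 nM enzyme and compound were pre-mixed 15 min, then 2 uM Z-FR-AMC substrate added; reaction progress from fluorescence change between first and third reads (60 s).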
Large screens that a line does not name were inactive; ! = not confirmed by another sample. Only some compounds are listed: those with a hit (about 2.4% of all), similar ones and a draw of the others. Calls follow the shape of the dose curve; as a rule, active = well fitted curve in the direction sought with a large enough effect; inconclusive = small, poorly fitted or top-dose-only effect, or another doubt; inactive = no such curve, though single readings can be large; an effect the other way counts as inactive or inconclusive.

COc1ccccc1/C=C/C(=O)NC(=S)Nc1ccc(S(=O)(=O)N(C)c2ccccc2)cc1	Cruzain inh noDet 3.98µM
CCOc1ccc(OCC)c(NC(=O)c2csc3c2CCCC3)c1	none
COc1ccc(S(=O)(=O)c2c(Nc3c(C)cccc3C)sc(C(=O)c3ccc4c(c3)OCO4)c2N)cc1	Cruzain inh noDet 7.9µM
CNC(=O)NC1CCCc2ccccc21 (stereo not drawn)	none
O=S(=O)(c1ccc(Cl)cc1)N1CCN(c2nc(-c3cccs3)nc3ccccc23)CC1	Cruzain inh noDet 10µM
O=C(COC(=O)CNC(=O)c1ccc(Cl)cc1)Nc1ccc(Cl)cc1C(F)(F)F	Cruzain Triton 8.9µM, Cruzain inh noDet 6.3µM
O=C(Nc1nnc(COc2ccc(Cl)cc2)s1)c1cccs1	Cruzain inh noDet 25µM
CCc1cc2cc3c(cc2nc1SCC(=O)Nc1nccs1)OCO3	Cruzain inh noDet 20µM
Cn1ncc(Cl)c1C(=O)Nc1cccnc1	none
O=C(CSc1nc2c(c(=O)[nH]1)CCCC2)Nc1ccccc1C(F)(F)F	none
Cc1c(C(=O)NC(Cc2ccccc2)c2nc3ccccc3[nH]2)cccc1[N+](=O)[O-] (stereo not drawn)	Cruzain Triton inconclusive
CCc1ccc(NC(=O)CSc2nc3cc(C(=O)OC)ccc3c(=O)n2Cc2ccco2)cc1	Cruzain inh noDet 5.01µM
CC(=O)C1=C(C)NC(SCC(=O)c2ccc(Cl)cc2)=C(C#N)C1c1ccco1 (stereo not drawn)	none
Cc1ccc(-n2ncc3c(NCCC4=CCCCC4)ncnc32)cc1	none
N#CCCn1c(=O)cnc2cnc(Oc3ccccc3)nc21	none
Cc1ccccc1NC(=O)Cn1nnc(S(=O)(=O)c2ccc(C(C)(C)C)cc2)c1N	Cruzain inh noDet 7.94µM
Cc1ccc(C)c(NS(=O)(=O)c2ccc3c(c2)Cc2cc(S(=O)(=O)Nc4cc(C)ccc4C)ccc2-3)c1	Cruzain inh noDet 7.9µM
CCCCC(CC)COC(=O)c1ccc(C(=O)OCC(CC)CCCC)c(C(=O)OCC(CC)CCCC)c1 (stereo not drawn)	none
CCOc1ccc(C2Nc3cccc4cccc(c34)N2)cc1OC	none
Cc1ccc(S(=O)(=O)c2c(Nc3ccccc3)sc(C(=O)c3ccc4c(c3)OCO4)c2N)cc1	Cruzain inh noDet 7.9µM
O=C(Nc1ccc(OC(F)(F)F)cc1)C(Cc1ccccc1)NS(=O)(=O)c1cccc2nsnc12 (stereo not drawn)	none
COc1ccc(-c2csc(N3C(=O)CNC3=S)n2)cc1	Cruzain inh noDet inconclusive
O=C(COc1ccc(Cl)cc1)Nc1cc(S(=O)(=O)N2CCCCC2)ccc1N1CCCCC1	Cruzain inh noDet 15.8µM
CCCn1c(=N)c(C(=O)NCc2cccnc2)cc2c(=O)n3cc(C)ccc3nc21	none
CC(=O)c1ccc(N2CCN(S(=O)(=O)c3ccc4[nH]c5c(c4c3)CCCCC5)CC2)cc1	Cruzain inh noDet 10µM
CCC(Sc1nc2ccccc2c2nc(-c3ccccc3)nn12)C(=O)Nc1cccc(OC)c1 (stereo not drawn)	none
CCn1c(O)c(/C=C2\C=NN=C2c2ccc(C)cc2)sc1=S	Cruzain inh noDet 13µM
Cc1cc(C)cc(NCc2cc(=O)oc3cc(-c4ccccc4)c(O)cc23)c1	Cruzain inh noDet inconclusive
Cc1nn(-c2nnc(NCc3ccccc3)nn2)c(C)c1Br	Cruzain Triton 13µM, Cruzain inh noDet inconclusive
Cc1c(Cl)cccc1NC(=O)Cn1c(=O)nc(-c2ccccc2)c2ccccc21	none
Cc1ccccc1Nc1oc(-c2ccccc2)nc1-c1ccccc1	none
COc1cccc([C@@H]2Oc3ccc(OC)cc3C(=O)[C@H]2OC(=O)NS(=O)(=O)c2ccc(C)cc2)c1	none
O=C(Cn1cnc2sc(-c3ccccc3)cc2c1=O)NCCc1ccccc1	none
COc1ccc(C2CC(c3ccccc3)=NN2C(=O)COC(=O)c2cccnc2)cc1 (stereo not drawn)	Cruzain inh noDet 16µM
O=C(Nc1cccc(-c2cn3ccccc3n2)c1)c1cc2ccccc2oc1=O	Cruzain Triton 3.5µM, Cruzain inh noDet inconclusive
Cc1ccccc1Nc1c(-c2cc(Br)ccc2F)nc2ccccn12	none
CCc1nn(-c2ccccc2)c(N)c1C#N	none
O=C(N/N=C/c1ccc(Br)s1)c1cccc([N+](=O)[O-])c1	Cruzain inh noDet 20µM
Cc1ccc2sc(NC(=O)c3ccc(N4C(=O)CCC4=O)cc3)nc2c1C	Cruzain inh noDet inconclusive
Cc1[nH]nc(-c2ccc(OCc3cnn(-c4ccccc4)c3)cc2O)c1Oc1ccc(F)cc1	Cruzain inh noDet inconclusive
Cc1ccccc1NC(=O)CSc1nc2cc3c(cc2cc1C)CCC3	none
Cc1ccc(Cl)cc1NC(=O)C1CCN(S(=O)(=O)c2cccc3nonc23)CC1	none
Cc1ccc(S(=O)(=O)Nc2nc3ccccc3nc2NCc2ccco2)cc1	Cruzain inh noDet inconclusive
O=C(CSc1nc(-c2ccco2)nc2cc(=O)[nH]n12)Nc1ccccc1F	none
CC1=C(C(=O)O)N2C(=O)[C@@H](NC(=O)[C@@H](N)c3ccc(O)cc3)[C@@H]2SC1	none
Cc1cc(NC(=O)c2ccco2)cc(-c2nc3cc(Cl)ccc3o2)c1O	none
O=C(Nc1ccc(-c2nc3ccc(NC(=O)c4cccs4)cc3[nH]2)cc1)c1cccs1	Cruzain Triton 11.2µM, Cruzain inh noDet 25.1µM
